Records with an inconclusive call do not appear. Activity calls are given as the source filed them. Unless noted, the call rests on the fitted dose curve.

Test [1] in a line: Nuclear factor erythroid 2-related factor 2/antioxidant responsive element (Nrf2/ARE) small molecule agonists: qHTS cell viability counter screen in human keratinocytes (AID 1919968; active means well fitted curve in the direction sought with a large enough effect in the repeat runs; an effect the other way counts as inactive or inconclusive; further: nearly all actives have a fitted effect of over 55% in size). The gist of the method:
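Measured as CellTiter-Fluor fluorescence, this readout tracks cytotoxicity in the same wells as the ARE-luciferase screen. HaCaT reporter cells (1,500/well) received compounds after a 5 h pre-incubation and were exposed for 23 h.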
Background: In qHTS, concentration-response curves come from the screen itself.

A short description of test [2]: Nuclear factor erythroid 2-related factor 2/antioxidant responsive element (Nrf2/ARE) small molecule agonists: luciferase reporter gene qHTS assay in human keratinocytes (AID 1919969; further: nearly all actives have a fitted effect of over 35% in size). (In general: In a reporter assay the amount or activity of a reporter protein is the signal.)
In test [3] the target is Gonadotropin-releasing hormone receptor (Homo sapiens) (UniProt P30968). The test can be described thus: Human gonadotropin-releasing hormone receptor (GnRHR) small molecule agonists, calcium flux assay in GnRHR-HEK293 cells (AID 1920063). Further: nearly all actives have a fitted effect of over 35% in size. The gist of the method: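 Fluorescence kinetics (480 nm excitation, 540 nm emission; 3 min, 1 s steps) report calcium mobilisation in human GnRHR-HEK293 cells in agonist mode. Dye incubation: 1 h, 37 C.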
Chain of Gonadotropin-releasing hormone receptor (Homo sapiens) (P30968 whole entry, looked up): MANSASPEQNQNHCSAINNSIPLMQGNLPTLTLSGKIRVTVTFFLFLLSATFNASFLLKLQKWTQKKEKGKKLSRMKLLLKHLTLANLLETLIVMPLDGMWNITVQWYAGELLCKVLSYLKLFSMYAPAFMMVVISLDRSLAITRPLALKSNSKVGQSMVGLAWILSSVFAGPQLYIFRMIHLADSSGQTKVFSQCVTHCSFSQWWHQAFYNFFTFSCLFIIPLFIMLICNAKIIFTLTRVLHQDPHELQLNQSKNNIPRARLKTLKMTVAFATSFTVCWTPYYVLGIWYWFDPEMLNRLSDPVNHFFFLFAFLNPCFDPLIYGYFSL
(Calcium assays in cells follow changes in intracellular calcium, usually with a dye or a luminescent sensor.)

The target in test [4] is KiSS-1 receptor (Homo sapiens) (UniProt Q969F8). The test can be described thus: Human kisspeptin (KISS1R) small molecule agonists, calcium flux assay in KISS1R-HEK293 cells (AID 1920064; active means well fitted curve in the direction sought with a large enough effect in the repeat runs; an effect the other way counts as inactive or inconclusive). The gist of the method:
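Measures KISS1R agonism through calcium-sensitive dye fluorescence in stably transfected HEK293 cells, read for 3 min after pin-tool compound delivery; 15-point titrations in triplicate.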

Test [5] can be described thus: G protein-coupled receptor (GPCR) small molecule agonists, calcium flux assay: HEK293 wild type cell line counter screen (AID 1920065). The gist of the method: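 Readout: fluorescence at 480 nm excitation/540 nm emission, sampled at 1 s intervals for 3 min. Cells had been cultured 18 h, then dye-loaded 1 h at 37 C before compound or ATP addition.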
Test [6] is described as follows: p53 small molecule agonists, cell-based qHTS assay with human liver microsomes (AID 1963577).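 Further: p53 response element beta-lactamase reporter cells with liver microsomes plus NADPH.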 The gist of the method:
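Metabolically competent format: test substances, human liver microsomes and NADPH (both 0.5 mg/mL final) incubated with p53RE-bla cells 16 h at 37 C. Beta-lactamase reporter signal then quantified by fluorescence.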

Test [7] in a line: p53 small molecule agonists, cell-based qHTS assay with human liver microsomes: qHTS cell viability counter screen (AID 1963579). Further: nearly all actives have a fitted effect of over 45% in size. The procedure, abridged:
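Tox21 library compounds, delivered from DMSO stocks, were tested on p53RE-bla cells together with 0.5 mg/mL human liver microsomes and 0.5 mg/mL NADPH (final) over 16 h at 37 C; CellTiter-Glo luminescence served as the cytotoxicity measure.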

The nature of test [8]: p53 small molecule agonists, cell-based qHTS assay: qHTS cell viability counter screen (AID 1963581). Further: nearly all actives have a fitted effect of over 45% in size. The gist of the method:
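In the same plates used for the p53 bla reporter, HCT-116 cells given compounds for 16 h at 37 C received CellTiter-Glo; luminescence was recorded 30 min later at room temperature.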

Test [9] can be described thus: p53 small molecule agonists, cell-based qHTS assay (AID 1963582; active means well fitted activation curve with a large enough effect in the signal ratio in the repeat runs, not every such curve was filed as active; the % refers to the signal ratio). The procedure, abridged:
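Compounds are pin-transferred in DMSO onto p53RE-bla cells and incubated 16 h at 37 C. The B/G FRET beta-lactamase substrate is then applied for 2 h at RT and fluorescence recorded.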

In test [10] the target is 5-hydroxytryptamine receptor 2A (Homo sapiens) (UniProt P28223). As to the kind of experiment: 5-hydroxytryptamine receptor 2A (HTR2A) small molecule antagonists, cell-based qHTS assay (AID 1963586). Further: nearly all actives have a fitted effect of over 45% in size. The procedure, abridged:
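Antagonist-mode intracellular calcium assay: DOI (4 nM) added after 5 min compound pre-incubation at room temperature to dye-loaded HTR2A-CHO cells. Fluorescence followed for 3 min, sampled every second.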

The target is the same in test [11]. As to the kind of experiment: 5-hydroxytryptamine receptor 2A (HTR2A) small molecule agonists, cell-based qHTS assay (AID 1963587). Further: nearly all actives have a fitted effect of over 30% in size. The gist of the method:
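CHO cells stably expressing human HTR2A, plated 18 h, loaded with calcium dye 1 h at 37 C. Agonist mode: compounds added and intracellular calcium fluorescence recorded kinetically for 2 min at 1 sec intervals.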

For test [12], the target named is Muscarinic acetylcholine receptor M1 (Homo sapiens) (UniProt P11229). The test can be described thus: Cholinergic receptor muscarinic 1 (CHRM1) small molecule antagonists, cell-based qHTS assay (AID 1963588). Further: nearly all actives have a fitted effect of over 40% in size. Further: potency means the concentration at half of the fitted maximal effect. The gist of the method:
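CHRM1-CHO calcium-flux assay, antagonist mode. Cells were seeded 18 h, dye-loaded 1 h at 37 C and given compound for 5 min at RT, then acetylcholine was added at 50nM. FDSS fluorescence was read 3 min; 15 concentrations, three runs.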

For test [13] the target is unchanged. As to the kind of experiment: Cholinergic receptor muscarinic 1 (CHRM1) small molecule agonists, cell-based qHTS assay (AID 1963589). Further: nearly all actives have a fitted effect of over 35% in size. The gist of the method: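 Each compound was tested at 15 concentrations across three independent runs on dye-loaded CHO cells stably expressing human CHRM1, reading intracellular calcium fluorescence kinetically at 1 sec intervals.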

Test [14] in a line: cAMP Responsive Elements (CRE) small molecule agonists, cell-based qHTS assay (AID 1963590). The gist of the method: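 Cell line: CRE-bla HEK 293T; medium DMEM/10% dialyzed FBS/0.1 mM NEAA/1 mM pyruvate/25 mM HEPES; 3 h compound exposure; beta-lactamase FRET readout after 2 h substrate loading at RT.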
Test [15] is described as follows: cAMP Responsive Elements (CRE) small molecule antagonists, cell-based qHTS assay (AID 1963591; active means well fitted inhibition curve with a large enough effect in the signal ratio in the repeat runs, not every such curve was filed as active; the % refers to the signal ratio). The gist of the method: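 Inhibition of NKH477-driven (0.25 uM final) CRE-beta-lactamase signal in HEK293T cells, 3 h compound exposure at 37 °C, detected by FRET substrate fluorescence.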
Test [16] has as its target Beta-2 adrenergic receptor (Homo sapiens) (UniProt P07550). The test can be described thus: Adrenergic beta2 receptor (ADRB2) small molecule antagonists, cell-based qHTS assay (AID 1963592). Further: series mostly up to about 92 µM; nearly all actives have a fitted effect of over 50% in size. The gist of the method: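 Cells (CHO, stable ADRB2 overexpression) incubated 18-20hr at 37C; compounds added from DMSO; agonist mix (1nM isoproterenol, 100uM IBMX, 25uM Ro-20-1724) added; 0.5hr RT; d2-cAMP and anti-cAMP-cryptate added; 1hr RT; 665/615 nm read.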

Test [17] shares this target. The test can be described thus: Adrenergic beta2 receptor (ADRB2) small molecule agonists, cell-based qHTS assay (AID 1963593).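 Further: CHO cells stably overexpressing human ADRB2.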 The gist of the method:
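CHO cells stably over-expressing ADRB2 were plated overnight at 37C, then dosed with compounds plus a stimulation mix containing 100uM IBMX and 25uM Ro-20-1724 for 0.5hr at room temperature. cAMP was measured by HTRF competition, 1hr.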

Test [18] concerns the target D(2) dopamine receptor (Homo sapiens) (UniProt P14416). As to the kind of experiment: Dopamine D2 receptor (DRD2) small molecule agonists, cell-based qHTS assay (AID 1963594). Further: nearly all actives have a fitted effect of over 35% in size. The gist of the method: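 HEK293 cells stably expressing human DRD2, pre-treated with PDE inhibitor Ro20-1724 (0.1 mM final) and compound 10 min at room temperature, then stimulated with NKH477 (200nM […]) for 30 min. cAMP read by HTRF (665/620 nm).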

For test [19] the target is unchanged. The test can be described thus: Dopamine D2 receptor (DRD2) small molecule antagonists, cell-based qHTS assay (AID 1963595; active means well fitted inhibition curve with a large enough effect in the signal ratio in the repeat runs, with a control signal flat; the % refers to the signal ratio). The gist of the method:
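Antagonism was scored as restored cAMP in HEK293-DRD2 cells. These cells were stimulated with 200 nM NKH477 and 12 nM quinpirole for 30 min at room temperature, in the presence of 0.1 mM Ro20-1724.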

Test [20] in a line: p53 small molecule agonists, cell-based qHTS assay with rat liver microsomes (AID 1963578). The procedure, abridged:
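Each plate received p53RE-bla cells, then compound, then rat liver microsomes and NADPH (both 0.5 mg/mL final). Plates were held 16 h at 37 C, and beta-lactamase activity was detected with LiveBLAzer over 2 h.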

Chain of Muscarinic acetylcholine receptor M1 (Homo sapiens) (P11229 whole entry, looked up): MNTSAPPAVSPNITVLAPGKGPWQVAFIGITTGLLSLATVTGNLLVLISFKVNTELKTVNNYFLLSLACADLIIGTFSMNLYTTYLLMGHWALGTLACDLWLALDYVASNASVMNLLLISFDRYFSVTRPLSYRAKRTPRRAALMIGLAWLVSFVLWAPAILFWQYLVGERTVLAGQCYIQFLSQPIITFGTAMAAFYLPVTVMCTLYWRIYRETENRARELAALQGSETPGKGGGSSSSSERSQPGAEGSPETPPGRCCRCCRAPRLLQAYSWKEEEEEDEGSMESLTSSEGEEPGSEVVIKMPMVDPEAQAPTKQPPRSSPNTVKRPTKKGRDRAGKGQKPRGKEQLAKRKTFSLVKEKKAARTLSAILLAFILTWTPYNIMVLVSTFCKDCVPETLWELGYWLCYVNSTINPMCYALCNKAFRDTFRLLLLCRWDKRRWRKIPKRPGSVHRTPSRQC
Chain of Beta-2 adrenergic receptor (Homo sapiens) (P07550 whole entry, looked up): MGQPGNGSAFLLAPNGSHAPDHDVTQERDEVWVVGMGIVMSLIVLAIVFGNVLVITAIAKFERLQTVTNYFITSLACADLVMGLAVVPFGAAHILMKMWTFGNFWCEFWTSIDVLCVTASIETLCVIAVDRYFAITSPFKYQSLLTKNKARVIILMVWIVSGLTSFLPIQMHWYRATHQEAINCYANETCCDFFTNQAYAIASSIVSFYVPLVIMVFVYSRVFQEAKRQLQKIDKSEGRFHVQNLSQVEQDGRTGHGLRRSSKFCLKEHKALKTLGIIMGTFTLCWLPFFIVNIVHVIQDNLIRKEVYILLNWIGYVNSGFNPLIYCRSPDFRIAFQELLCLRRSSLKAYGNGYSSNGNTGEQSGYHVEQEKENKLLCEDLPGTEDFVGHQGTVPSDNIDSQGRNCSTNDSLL
Chain of D(2) dopamine receptor (Homo sapiens) (P14416 whole entry, looked up): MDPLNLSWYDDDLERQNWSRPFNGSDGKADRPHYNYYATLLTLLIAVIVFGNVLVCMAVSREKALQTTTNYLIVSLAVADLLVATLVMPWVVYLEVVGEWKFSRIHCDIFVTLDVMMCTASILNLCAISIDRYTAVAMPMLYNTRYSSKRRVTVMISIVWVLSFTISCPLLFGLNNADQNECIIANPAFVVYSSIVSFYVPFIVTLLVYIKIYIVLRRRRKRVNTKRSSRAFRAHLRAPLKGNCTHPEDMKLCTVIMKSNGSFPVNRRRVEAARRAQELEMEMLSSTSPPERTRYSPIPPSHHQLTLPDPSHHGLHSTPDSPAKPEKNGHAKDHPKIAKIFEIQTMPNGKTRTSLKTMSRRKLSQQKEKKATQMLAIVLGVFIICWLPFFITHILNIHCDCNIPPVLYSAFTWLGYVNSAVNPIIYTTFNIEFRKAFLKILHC
Chain of 5-hydroxytryptamine receptor 2A (Homo sapiens) (P28223 whole entry, looked up): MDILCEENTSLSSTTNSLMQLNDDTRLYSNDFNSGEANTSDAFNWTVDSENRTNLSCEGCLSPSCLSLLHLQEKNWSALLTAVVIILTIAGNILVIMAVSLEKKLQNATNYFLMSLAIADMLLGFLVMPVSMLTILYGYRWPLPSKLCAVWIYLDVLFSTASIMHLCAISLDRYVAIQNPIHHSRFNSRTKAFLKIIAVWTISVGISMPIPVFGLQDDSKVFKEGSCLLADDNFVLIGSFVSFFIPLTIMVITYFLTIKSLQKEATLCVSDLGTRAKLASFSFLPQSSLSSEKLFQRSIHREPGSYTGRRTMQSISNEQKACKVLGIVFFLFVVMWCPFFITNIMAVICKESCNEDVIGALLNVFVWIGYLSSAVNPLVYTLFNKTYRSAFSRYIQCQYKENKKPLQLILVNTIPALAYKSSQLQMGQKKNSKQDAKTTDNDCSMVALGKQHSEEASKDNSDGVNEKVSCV
Chain of KiSS-1 receptor (Homo sapiens) (Q969F8 whole entry, looked up): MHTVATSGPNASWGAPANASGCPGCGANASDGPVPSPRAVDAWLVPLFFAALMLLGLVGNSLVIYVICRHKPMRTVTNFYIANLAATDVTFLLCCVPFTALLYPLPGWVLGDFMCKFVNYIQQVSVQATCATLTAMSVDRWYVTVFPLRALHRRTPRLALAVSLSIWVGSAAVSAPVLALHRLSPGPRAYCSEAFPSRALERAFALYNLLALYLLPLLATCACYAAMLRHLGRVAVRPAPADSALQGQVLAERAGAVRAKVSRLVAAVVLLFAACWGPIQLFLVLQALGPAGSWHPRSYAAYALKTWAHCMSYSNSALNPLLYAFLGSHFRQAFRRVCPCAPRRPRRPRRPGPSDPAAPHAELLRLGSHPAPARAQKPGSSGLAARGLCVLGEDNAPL

Turning to `CCC(=O)CC`, the Potency result in test [1], in test [2], in test [3], in [4], in [5] and in test [6] was “inactive” each time. The Potency entry in [7], in test [8], in test [9], in test [10], in test [11] and in [12] was “inactive” each time. Also, the Potency entry in test [13], in test [14], in test [15], in test [16], in test [17] and in [18] was “inactive” throughout. Moreover, the Potency result in test [19] was “inactive”.
Take `CC(C)CCCCCCCCCCCCCCC(=O)O`: the Potency entry in test [1], in test [2], in [3], in test [4], in test [5] and in test [6] was “inactive” in each case. Further, the Potency entry in test [7], in test [8], in test [9], in test [10], in test [11] and in test [12] was “inactive” throughout. The Potency entry in test [13], in test [14], in [15], in test [16], in test [17] and in test [19] was “inactive” in each case.
Take `F[Si-2](F)(F)(F)(F)F`: the Potency result in [1], in test [2], in test [3], in test [4], in [5] and in test [6] was “inactive” in each case. In addition, the Potency entry in test [7], in test [8], in [9], in test [10], in [11] and in test [12] was “inactive” in each case. Besides, the Potency entry in test [13], in test [14], in test [15], in [16], in test [17] and in [19] was “inactive” throughout.
On to `CC(C)(c1cc(Br)c(OCC(Br)CBr)c(Br)c1)c1cc(Br)c(OCC(Br)CBr)c(Br)c1` (stereo unspecified), for which the Potency result in test [1], in test [2], in [3], in [4], in test [5] and in [6] was “inactive” throughout. The Potency result in [7], in test [8], in [9], in test [10], in test [11] and in test [12] was “inactive” each time. Moreover, the Potency entry in test [13], in test [14], in [15], in [16], in [17] and in test [18] was “inactive” throughout. Moreover, the Potency result in test [19] is “inactive”.
Consider `Cc1nc(-c2ccc3c(c2)CCN(CCC2CCC(NC(=O)/C=C/c4ccc(F)cc4)CC2)CC3)no1` (stereo unspecified), for which the Potency result in [1], in test [2], in [3], in test [4], in test [5] and in [6] was “inactive” throughout. Moreover, the Potency entry in [20], in test [8], in test [9], in test [10], in test [11] and in test [14] was “inactive” each time. For the same compound, the Potency result in test [15], in test [16] and in [17] was “inactive” in each case. Moreover, in test [12], the Potency was 266 nM (active).
For `CC12CCC(C(=O)C1=O)C2(C)C` (stereo unspecified), the Potency entry in [1], in test [2], in test [3], in test [4], in test [5] and in [6] was “inactive” each time. Moreover, the Potency entry in test [20], in test [8], in test [10], in test [11], in test [12] and in [13] was “inactive” each time. For the same compound, the Potency entry in [14], in test [15], in [16], in test [17], in test [18] and in test [19] was “inactive” each time.
In the case of `COC(=O)c1ccc(C)cc1C1=NC(C)(C(C)C)C(=O)N1` (stereo unspecified), the Potency entry in [1], in test [2], in [3], in [4], in test [5] and in test [6] was “inactive” in each case. For the same compound, the Potency result in [7], in test [8], in test [9], in [10], in [11] and in [12] was “inactive” throughout. Further, the Potency result in test [13], in test [14], in [15], in [16], in test [18] and in test [19] was “inactive” throughout.
